A short description of experiment [1]: hit retest on RPL19A-GFP reporter strain – cell-based, S. cerevisiae, flow cytometry, cherry picks, mother/daughter gates, confirmation (AID 2270). As to conditions: 3 h, at 10 µM, stronger effect = lower value, 100 = same GFP as DMSO wells. Background: In flow cytometry, cells or beads pass a laser one at a time.
Experiment [2] in a line: yeast TOR pathway reporter LAP4-GFP change – cell-based, cherry picks, flow cytometry, mother/daughter gates, confirmation (AID 2271;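 active means GFP response above 150% of the DMSO control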;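 further: ratio of sample to DMSO plate mean so 100% equals DMSO level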). As to conditions: S. cerevisiae LAP4-GFP strain, 3 h, at 10 µM, stronger effect = higher value.
The nature of experiment [3]: TOR pathway CIT2 reporter hit retest – S. cerevisiae, GFP fusion, cherry picks, mother/daughter gates, confirmation (AID 2274;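 active means GFP response above 150% of the DMSO level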). As to conditions: S. cerevisiae CIT2-GFP strain, flow cytometry, 3 h, at 10 µM, stronger effect = higher value.
Experiment [4] in a line: rapamycin-like changes in RPL19A-GFP expression – cell-based, S. cerevisiae, multiplex flow cytometry, primary screen (AID 1862; in the data active means percent of DMSO control GFP below about 86%;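 further: lower values mimic rapamycin by blocking the RPL19A rise seen in DMSO cells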). The settings on record: S. cerevisiae RPL19A-GFP strain, flow cytometry fluorescence, 3 h; at 10 µM; stronger effect = lower value.
Experiment [5] in a line: TOR pathway GLN3 branch reporter MEP2-GFP changes – S. cerevisiae, multiplex flow cytometry, primary screen (AID 1867;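 active means GFP response, as percent of the DMSO control, above the screen-wide mean plus 3 SD, about 139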;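 further: median GFP channel fluorescence of barcode-gated MEP2-GFP cells measured by flow cytometry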). The settings on record: S. cerevisiae MEP2-GFP strain, 3 h, at 10 µM, stronger effect = higher value.
Experiment [6] in a line: TOR pathway RTG branch CIT2 reporter changes – S. cerevisiae, GFP fusion, multiplex flow cytometry, primary screen (AID 1870;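 active means percent response above a set limit, the screen-wide mean plus 3 SD, cut at about 130% in these data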;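 further: barcoded CIT2-GFP strain pooled with four other GFP strains with rapamycin as positive control; median GFP fluorescence per well over plate mean of DMSO wells so 100% = DMSO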). The settings on record: S. cerevisiae CIT2-GFP expression, 3 h, at 10 µM, stronger effect = higher value.
Experiment [7] in a line: TOR pathway LAP4-GFP level changes – S. cerevisiae, multiplex flow cytometry, primary screen (AID 1873;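 active means GFP signal, as percent of the solvent control, above the screen mean plus 3 SD, about 149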). The settings on record: S. cerevisiae LAP4-GFP expression, 3 h, at 10 µM, stronger effect = higher value.
A short description of experiment [8]: reduced mouse 2C T cell binding to pMHC/ICAM-1 vesicles – MLPCN validation set, flow cytometry, LFA-1/ICAM-1 modulator project, pilot screen (AID 2523;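 active means response below a set limit, under 55% cells CD8-positive and vesicle-bound, and CD8 cells' 90th-percentile brightness under 279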;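 on vesicle binding response: mean PE anti-B7-1 fluorescence of CD8+ cells relative to row control; 100% = QL9-loaded vesicles with DMSO vehicle in the same plate row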). As to conditions: 2C mouse CD8+ T cells, at 7 µM, stronger effect = lower value; double positive events: measured here: CD8+/vesicle+ event percentage.
In experiment [9] the target is Integrin beta-1 (Homo sapiens) + Integrin alpha-4 (Homo sapiens) (UniProt P13612+P05556). The experiment can be described thus: alpha4beta1 integrin LIBS antibody binding reduction – U937 cells, HUTS-21 mAb, flow cytometry, validation set, VLA-4 allosteric modulator project, pilot screen (AID 2674;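 active means inhibition above 50%, about 3 SD of the validation set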;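 further: antibody binding induced by the VLA-4 ligand LDV present at three times its Kd; 0% = LDV ligand with antibody and no compound and 100% = antibody without LDV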). The settings on record: HUTS-21 LIBS mAb binding, at 6.7 µM, stronger effect = higher value.
Sequence of Integrin beta-1 (Homo sapiens) + Integrin alpha-4 (Homo sapiens) (P05556 whole entry, looked up): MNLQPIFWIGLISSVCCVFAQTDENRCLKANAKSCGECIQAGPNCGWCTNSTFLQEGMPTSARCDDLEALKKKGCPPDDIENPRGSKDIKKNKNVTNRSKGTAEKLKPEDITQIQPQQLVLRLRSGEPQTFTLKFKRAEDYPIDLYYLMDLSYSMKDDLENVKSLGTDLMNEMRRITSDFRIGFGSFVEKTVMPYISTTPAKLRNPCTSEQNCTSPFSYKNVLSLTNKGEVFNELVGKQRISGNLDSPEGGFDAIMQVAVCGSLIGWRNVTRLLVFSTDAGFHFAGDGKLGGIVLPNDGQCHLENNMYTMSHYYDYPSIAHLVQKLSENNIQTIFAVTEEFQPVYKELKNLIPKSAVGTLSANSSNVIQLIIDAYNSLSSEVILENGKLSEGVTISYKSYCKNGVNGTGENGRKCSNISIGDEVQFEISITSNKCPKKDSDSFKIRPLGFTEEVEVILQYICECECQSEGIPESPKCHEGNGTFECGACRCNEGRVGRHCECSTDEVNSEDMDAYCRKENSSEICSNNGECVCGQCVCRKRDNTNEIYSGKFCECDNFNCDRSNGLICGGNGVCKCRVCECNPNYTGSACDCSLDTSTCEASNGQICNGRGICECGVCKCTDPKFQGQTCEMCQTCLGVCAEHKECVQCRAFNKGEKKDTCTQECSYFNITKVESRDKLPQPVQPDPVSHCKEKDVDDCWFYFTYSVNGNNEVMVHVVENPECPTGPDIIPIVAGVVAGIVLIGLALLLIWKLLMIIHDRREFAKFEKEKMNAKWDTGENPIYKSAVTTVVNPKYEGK
Sequence of Integrin beta-1 (Homo sapiens) + Integrin alpha-4 (Homo sapiens) (P13612 whole entry, looked up): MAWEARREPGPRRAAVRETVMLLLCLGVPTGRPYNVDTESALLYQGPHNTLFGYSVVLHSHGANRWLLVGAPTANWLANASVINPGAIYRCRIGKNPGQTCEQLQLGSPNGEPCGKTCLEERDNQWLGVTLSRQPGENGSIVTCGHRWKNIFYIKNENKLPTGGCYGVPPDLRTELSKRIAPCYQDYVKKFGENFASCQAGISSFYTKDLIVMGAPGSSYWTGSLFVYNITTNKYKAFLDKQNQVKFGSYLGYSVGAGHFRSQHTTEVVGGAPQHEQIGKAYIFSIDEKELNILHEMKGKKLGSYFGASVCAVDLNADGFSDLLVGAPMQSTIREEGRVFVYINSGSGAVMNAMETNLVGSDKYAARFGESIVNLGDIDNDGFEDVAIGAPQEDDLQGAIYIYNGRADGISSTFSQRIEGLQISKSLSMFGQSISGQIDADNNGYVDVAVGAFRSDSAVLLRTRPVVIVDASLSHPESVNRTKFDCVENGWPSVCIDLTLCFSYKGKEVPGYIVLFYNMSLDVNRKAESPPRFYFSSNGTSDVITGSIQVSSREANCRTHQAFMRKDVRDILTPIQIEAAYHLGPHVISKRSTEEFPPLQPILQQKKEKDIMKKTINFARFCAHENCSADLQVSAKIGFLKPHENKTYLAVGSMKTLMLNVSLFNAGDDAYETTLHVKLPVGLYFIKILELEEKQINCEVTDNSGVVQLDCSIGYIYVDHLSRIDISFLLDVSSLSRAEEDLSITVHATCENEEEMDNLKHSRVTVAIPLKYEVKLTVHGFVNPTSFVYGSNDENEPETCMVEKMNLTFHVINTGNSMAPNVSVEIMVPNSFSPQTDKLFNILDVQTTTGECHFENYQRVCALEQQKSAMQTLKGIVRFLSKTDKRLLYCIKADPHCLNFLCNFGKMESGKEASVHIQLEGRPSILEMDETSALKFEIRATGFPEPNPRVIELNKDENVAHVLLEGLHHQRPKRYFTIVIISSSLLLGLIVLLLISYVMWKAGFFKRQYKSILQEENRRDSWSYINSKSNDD

A short description of experiment [10]: calorie-restriction mimetic ROS inhibitors, yeast – validation compound set, pilot screen (AID 2706;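 active means superoxide response below 65% of plate, a cut near 3 SD across the whole screen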;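 further: yeast exposed to compound for one week at 30 degrees C before staining; 100% = mean of all compound wells on the same plate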). As to conditions: S. cerevisiae aging, superoxide DHE fluorescence; at 10 µM; stronger effect = lower value.
Experiment [11] addresses Beta-adrenergic receptor kinase 1 (Homo sapiens) (UniProt P25098). Nature of the experiment: GRK2 binders displacing RNA aptamer, biochemical, validation, human GRK2, bead flow cytometry (AID 488806;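 active means aptamer binding inhibition above 30%, about 3 SD of noise from non-fluorescent compounds; inactive means inhibition at or below 30%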). As to conditions: bead-bound GRK2, FAM-aptamer displacement, at 10 µM, stronger effect = higher value.
The target of experiment [12] is AP-2 complex subunit beta (Homo sapiens) (UniProt P63010). The experiment can be described thus: beta-arrestin/AP2 interaction blockers – biochemical, validation set, GST-AP2 beads, flow cytometry, pilot screen (AID 504541;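 active means inhibition above 54%, about 3 SD of non-fluorescent compounds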;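 further: AP2 carries R879A mutation and is captured from E. coli lysate; bead-bound FITC arrestin peptide fluorescence measuring arrestin peptide binding to AP2; 0% = DMSO wells and 100% = excess unlabeled arrestin peptide control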). As to conditions: FITC arrestin peptide, at 10 µM, stronger effect = higher value.
Experiment [13] can be described thus: cytosolic pH regulators acting via V-ATPase – S. cerevisiae, pHLuorin, HTS validation (AID 504600; in the data active means response above about 15%;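 further: plate controls were DMSO for no effect and reference compound for full effect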). The settings on record: V-ATPase proton transport, at 10 µM, stronger effect = higher value.
Experiment [14] has as its system anti-desmoglein-3 scFv antibody binding to human DSG3. Nature of the experiment: blockers of pathogenic pemphigus antibody–desmoglein-3 binding – biochemical, validation compound set, bead-based, flow cytometry, pilot screen (AID 588368;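 active means binding below the plate cutoff, the plate median minus 3 SD, with a reading above zero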;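 further: signal is the median channel fluorescence of bead-bound GFP antibody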). The settings on record: Protein G beads, DSG3-Fc, scFv-GFP binding, at 10 µM, stronger effect = lower value.
Experiment [15] has as its system Botulinum neurotoxin type F light chain protease (Clostridium botulinum). The experiment can be described thus: Clostridium botulinum type F light chain protease inhibitors, microsphere substrate cleavage, validation (AID 588459; call rule not given here). As to conditions: multiplex microsphere protease substrate cleavage assay, flow cytometry; at 10 µM; stronger effect = higher value.
Experiment [16] concerns the target Botulinum neurotoxin type A (Clostridium botulinum) (UniProt P0DPI0). The experiment can be described thus: BoNT/A light chain protease inhibitors, biochemical, multiplex microsphere flow cytometry, validation set (AID 588460; call rule not given here). The settings on record: at 10 µM, stronger effect = higher value.
In experiment [17] the target is Lethal factor (Bacillus anthracis) (UniProt P15917). The experiment can be described thus: Bacillus anthracis lethal factor inhibition, microsphere flow cytometry protease assay, validation at 10 µM (AID 588461; call rule not given here). As to conditions: multiplex microsphere protease cleavage assay, stronger effect = higher value.
A short description of experiment [18]: Nile Red efflux blockade in pump-expressing yeast – validation compound set, multiplex, phenotypic, pilot screen (AID 588506;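 active means efflux inhibition above 0.42, the validation set average plus 4 SD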;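 further: Nile Red retained in cells so higher fluorescence means more efflux inhibition; 0 = negative control wells and 1 = enniatin B 25 µM full block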). As to conditions: S. cerevisiae pump-expressing triplex, Nile Red efflux flow cytometry; at 10 µM; stronger effect = higher value.
Experiment [19] has as its target ATP-binding cassette sub-family B member 6 (Homo sapiens) (UniProt Q9NP58). The experiment can be described thus: blockers of ABCB6-driven porphyrin uptake – K562-ABCB6 cells, flow cytometry, validation set, pilot screen (AID 588550;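 active means inhibition above the screen-wide mean plus 3 SD, about 51%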;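 further: 0% = DMSO wells and 100% = benzethonium chloride 70 µM positive control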). The settings on record: K562-ABCB6 porphyrin accumulation, 1 h, at 10 µM, stronger effect = higher value.
A short description of experiment [20]: AML differentiation inducers, ER-HoxA9 marrow cells – cell-based, GFP/MAC1 double positive, flow cytometry, validation set, primary screen (AID 588685;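 active means differentiation response of at least 50%, scaled between solvent and reference control, from cells with both markers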;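 further: compound exposure lasts four days before antibody staining and flow analysis; 0% = DMSO wells and 100% = 5 µM fulvestrant positive control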). As to conditions: stronger effect = higher value.
The mark [21] stands for this setting: measured here: daughter cell gate.
Where [22] appears, read: measured here: mother cell gate.
[23] abbreviates: measured here: daughter cell gate response.
The mark [24] stands for this setting: measured here: mother cell gate response.

Results filed as inconclusive are left out. Active and inactive are the calls of the source.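 How the source made its calls, unless noted: active means GFP response below 50% of the DMSO control; inconclusive means fewer than 70 events counted for a yeast strain; inactive means the rest.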

Sequence of Botulinum neurotoxin type A (Clostridium botulinum) (P0DPI0 whole entry, looked up): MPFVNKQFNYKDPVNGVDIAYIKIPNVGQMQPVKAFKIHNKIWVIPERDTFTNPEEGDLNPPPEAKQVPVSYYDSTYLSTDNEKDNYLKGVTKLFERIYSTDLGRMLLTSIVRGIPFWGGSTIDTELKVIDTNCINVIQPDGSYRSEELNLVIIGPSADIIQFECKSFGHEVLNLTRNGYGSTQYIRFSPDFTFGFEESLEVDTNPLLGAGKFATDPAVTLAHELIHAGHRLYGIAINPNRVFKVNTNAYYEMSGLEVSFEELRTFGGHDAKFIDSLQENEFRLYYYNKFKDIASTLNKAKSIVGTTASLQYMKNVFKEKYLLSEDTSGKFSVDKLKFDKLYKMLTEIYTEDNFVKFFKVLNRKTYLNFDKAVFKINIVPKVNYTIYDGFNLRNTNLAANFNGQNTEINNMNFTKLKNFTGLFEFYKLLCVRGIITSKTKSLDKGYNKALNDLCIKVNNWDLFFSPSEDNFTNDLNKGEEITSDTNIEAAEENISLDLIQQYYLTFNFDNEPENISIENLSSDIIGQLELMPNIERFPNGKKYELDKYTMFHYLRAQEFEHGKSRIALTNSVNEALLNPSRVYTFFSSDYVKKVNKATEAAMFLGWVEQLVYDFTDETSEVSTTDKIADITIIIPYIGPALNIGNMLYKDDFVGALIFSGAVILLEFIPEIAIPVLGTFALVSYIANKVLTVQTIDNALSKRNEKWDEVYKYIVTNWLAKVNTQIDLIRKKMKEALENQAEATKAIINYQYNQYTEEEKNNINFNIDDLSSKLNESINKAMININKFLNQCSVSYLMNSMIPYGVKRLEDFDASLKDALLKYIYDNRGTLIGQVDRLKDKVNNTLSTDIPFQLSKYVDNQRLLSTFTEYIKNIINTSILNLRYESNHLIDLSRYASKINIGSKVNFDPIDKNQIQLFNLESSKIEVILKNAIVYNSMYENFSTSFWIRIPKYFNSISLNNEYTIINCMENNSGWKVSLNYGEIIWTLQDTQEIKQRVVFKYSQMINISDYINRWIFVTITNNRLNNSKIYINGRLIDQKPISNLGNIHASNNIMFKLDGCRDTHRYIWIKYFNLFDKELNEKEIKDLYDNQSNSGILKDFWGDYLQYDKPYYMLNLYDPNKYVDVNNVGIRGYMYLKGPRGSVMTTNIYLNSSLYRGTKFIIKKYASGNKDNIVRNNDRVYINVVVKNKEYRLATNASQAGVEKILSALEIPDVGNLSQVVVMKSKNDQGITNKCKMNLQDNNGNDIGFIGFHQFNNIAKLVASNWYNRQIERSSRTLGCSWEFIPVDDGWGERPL
Sequence of Beta-adrenergic receptor kinase 1 (Homo sapiens) (P25098 whole entry, looked up): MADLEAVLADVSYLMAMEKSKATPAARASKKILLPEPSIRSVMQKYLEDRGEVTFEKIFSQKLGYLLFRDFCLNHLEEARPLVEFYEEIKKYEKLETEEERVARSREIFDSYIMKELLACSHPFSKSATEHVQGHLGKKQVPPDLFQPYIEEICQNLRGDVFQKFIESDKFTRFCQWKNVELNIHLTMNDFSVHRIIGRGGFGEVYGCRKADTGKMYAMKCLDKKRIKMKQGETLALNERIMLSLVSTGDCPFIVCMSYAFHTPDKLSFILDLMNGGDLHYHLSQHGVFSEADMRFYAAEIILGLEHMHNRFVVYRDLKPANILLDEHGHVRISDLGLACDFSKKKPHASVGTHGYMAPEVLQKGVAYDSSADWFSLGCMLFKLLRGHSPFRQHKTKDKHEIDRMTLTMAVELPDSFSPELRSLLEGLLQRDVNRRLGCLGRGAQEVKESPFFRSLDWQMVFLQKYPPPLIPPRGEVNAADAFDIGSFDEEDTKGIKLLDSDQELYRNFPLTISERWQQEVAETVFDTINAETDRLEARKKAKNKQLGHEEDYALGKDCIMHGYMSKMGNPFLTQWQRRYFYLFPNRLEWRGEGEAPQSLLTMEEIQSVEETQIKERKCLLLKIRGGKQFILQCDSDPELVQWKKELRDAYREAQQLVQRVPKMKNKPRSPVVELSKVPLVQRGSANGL
Sequence of ATP-binding cassette sub-family B member 6 (Homo sapiens) (Q9NP58 whole entry, looked up): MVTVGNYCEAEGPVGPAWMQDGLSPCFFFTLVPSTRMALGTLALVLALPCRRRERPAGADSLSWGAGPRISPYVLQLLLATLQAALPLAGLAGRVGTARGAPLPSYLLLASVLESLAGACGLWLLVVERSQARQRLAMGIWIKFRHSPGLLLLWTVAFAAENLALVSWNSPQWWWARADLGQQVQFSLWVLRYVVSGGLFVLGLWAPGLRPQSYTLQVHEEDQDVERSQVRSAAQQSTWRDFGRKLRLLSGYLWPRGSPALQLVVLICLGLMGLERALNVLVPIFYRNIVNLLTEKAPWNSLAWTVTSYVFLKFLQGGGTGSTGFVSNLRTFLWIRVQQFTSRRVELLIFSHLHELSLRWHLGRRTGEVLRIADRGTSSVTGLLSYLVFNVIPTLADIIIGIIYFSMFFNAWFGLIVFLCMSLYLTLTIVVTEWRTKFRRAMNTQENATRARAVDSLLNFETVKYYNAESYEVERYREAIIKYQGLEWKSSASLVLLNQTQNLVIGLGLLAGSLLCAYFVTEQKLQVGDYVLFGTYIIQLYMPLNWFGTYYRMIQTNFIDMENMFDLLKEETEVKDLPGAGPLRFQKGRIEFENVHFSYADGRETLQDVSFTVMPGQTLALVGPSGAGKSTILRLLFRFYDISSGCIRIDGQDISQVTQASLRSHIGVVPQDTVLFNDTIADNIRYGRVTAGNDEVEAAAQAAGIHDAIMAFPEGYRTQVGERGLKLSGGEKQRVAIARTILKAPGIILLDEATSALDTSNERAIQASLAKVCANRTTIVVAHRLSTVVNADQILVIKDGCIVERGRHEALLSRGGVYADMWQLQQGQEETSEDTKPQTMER

With `O=C1NC(=S)NC(=O)C1=Cc1ccc2c(c1)CCN2CCCCl`, the GFP response vs DMSO was 98.4% (inactive) in [1], 87.8% in experiment [1] (setting [21]) and 86% in [1] (setting [22]). Further, the GFP response relative to DMSO in [2] is 163% (active); in [2] (setting [23]), 110%; in [2] (setting [24]), 184%. In addition, the GFP response, % of DMSO in experiment [3] is 85.7% (inactive); in experiment [3] (setting [21]), 90.2%; in experiment [3] (setting [22]), 76%.

In the case of `O=C(O)c1[nH]c(=O)[nH]c(=O)c1F`, the GFP response vs DMSO was 96.9% (inactive) in experiment [1], 97.6% in [1] (setting [21]) and 95.6% in experiment [1] (setting [22]). Moreover, the GFP response relative to DMSO in experiment [2] is 100% (inactive); in [2] (setting [23]) it was 97.5%; in [2] (setting [24]) it was 100%. For the same compound, the results for the GFP response, % of DMSO in [3], in experiment [3] (setting [21]) and in experiment [3] (setting [22]) were 100% (inactive), 99.3% and 100%, respectively.

Turning to `O=c1oc2ccccc2c(O)c1[C@H]1c2ccc(O)cc2Oc2c1c(=O)oc1ccccc21`, the GFP response vs DMSO was 108% (inactive) in [1], 96.1% in experiment [1] (setting [21]) and 98.9% in experiment [1] (setting [22]). For the same compound, the GFP response relative to DMSO in experiment [2] is 190% (active); in experiment [2] (setting [23]), 167%; in experiment [2] (setting [24]), 192%. Moreover, the GFP response, % of DMSO is 76.9% (inactive) in [3], 78.5% in experiment [3] (setting [21]) and 71.9% in experiment [3] (setting [22]).

The inhibition is the relative decrease from the control value, in per cent. `CCOC(=O)C1=C(C)OC(N)=C(C(=O)OCC)[C@@]12C(=O)N(CC(N)=O)c1ccccc12`: in experiment [4], the percent of DMSO control GFP is 90.9% (inactive). In addition, the GFP response vs DMSO in experiment [5] was 120% (inactive); in [7], 71% (inactive). Also, the percent response of DMSO control in [6] was 110% (inactive). Moreover, the double positive events in experiment [8] came to 43.7%. The vesicle binding response in experiment [8] is 66.2% (active). Moreover, the inhibition in [9] was 18.1% (inactive); in experiment [12], -3.6% (inactive); in [15], 0.6% (inactive); in experiment [16], -0.3% (inactive); in [17] it was 0.4% (inactive); in [19], 6% (inactive). In addition, the superoxide response (% of plate) in experiment [10] is 104% (inactive). The aptamer binding inhibition in experiment [11] is -1% (inactive). Further, in experiment [13], the response was 1.98% (inactive). Besides, in experiment [14], the binding (% of control) was 104% (inactive). Moreover, in [18], the efflux inhibition (fraction of control) is -0.31 (inactive). Moreover, the differentiation response in [20] was 4.09% (inactive).

As for `O=C(O)c1nn(Cc2ccc(Cl)cc2Cl)c2ccccc12`, the values for the GFP response vs DMSO in [1], in experiment [1] (setting [21]) and in experiment [1] (setting [22]) were 101% (inactive), 98.7% and 104%, respectively. The GFP response relative to DMSO was 103% (inactive) in experiment [2], 100% in experiment [2] (setting [23]) and 102% in experiment [2] (setting [24]). Besides, the GFP response, % of DMSO in experiment [3] was 93.9% (inactive); in experiment [3] (setting [21]) it was 91.5%; in experiment [3] (setting [22]), 94.4%.

On to `O=C1NC(=O)N(CCc2ccc(F)cc2)C(=O)/C1=C/c1cccs1`, for which the values for the GFP response vs DMSO in [1], in experiment [1] (setting [21]) and in [1] (setting [22]) were 97% (inactive), 95% and 94.1%, respectively. Moreover, the GFP response relative to DMSO in experiment [2] was 152% (active); in experiment [2] (setting [23]), 142%; in experiment [2] (setting [24]) it was 155%. The GFP response, % of DMSO is 81% (inactive) in experiment [3], 85.7% in [3] (setting [21]) and 72.8% in [3] (setting [22]).

As to `COc1ccc(N2C(=O)/C(=C/c3ccco3)C(=O)NC2=S)cc1`, the GFP response vs DMSO is 97.4% (inactive) in experiment [1], 102% in experiment [1] (setting [21]) and 91.4% in experiment [1] (setting [22]). Also, the figures for the GFP response relative to DMSO in [2], in experiment [2] (setting [23]) and in experiment [2] (setting [24]) were 91.4% (inactive), 94.1% and 94.2%, respectively. In addition, the GFP response, % of DMSO is 91.3% (inactive) in [3], 103% in [3] (setting [21]) and 83.7% in experiment [3] (setting [22]).

For the compound `CCN(CC)c1ccc(C=C2C(=O)NC(=S)NC2=O)cc1`, the GFP response vs DMSO in experiment [1] was 94.7% (inactive); in experiment [1] (setting [21]) it was 90.2%; in [1] (setting [22]), 90%. In addition, the GFP response relative to DMSO in experiment [2] is 128% (inactive); in experiment [2] (setting [23]), 116%; in [2] (setting [24]) it was 131%. Moreover, the GFP response, % of DMSO is 94.4% (inactive) in [3], 95.8% in experiment [3] (setting [21]) and 84.8% in experiment [3] (setting [22]).

The record behind these values is PubChem BioAssay.
